From article PMC5540273 (PLoS ONE, 2017)
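Also: KINOMEscan kinase panel screen.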

What follows are molecules tested on PRKG1. Details: concentration: 1 μM,replicates: in singlicate; n = 1.
For `C[C@@H](Oc1cc(-n2cnc3ccc(-c4ccncc4)cc32)sc1C(N)=O)c1ccccc1Cl` [GSK483724], the “%Inh” value was 0%. For `CNC(=O)c1ccccc1Nc1nc(Nc2cccc(CS(C)(=O)=O)c2)ncc1C.O=CO` [GSK1520489], the “%Inh” value was 0%. In the case of `COc1cc2c(Nc3ccc(NC(=O)c4ccccc4)cc3)ncnc2cc1OCCCN1CCOCC1` [GSK301329], the “%Inh” value is reported as 0%. In the case of `O=C(Nc1ccc(Oc2ccc3nc(NC(=O)C4CC4)cn3n2)c(F)c1)c1cccn(-c2ccccc2)c1=O`, the “%Inh” value is reported as 30%. `COc1cc(Nc2nccc(N3CCC(NC(=O)c4cccc(C#N)c4)C3)n2)cc(OC)c1OC` (stereo not shown) [GSK1379751] was tested, and the “%Inh” value was 0%. In the case of `CC(C)S(=O)(=O)N1CCN(Cc2ccc3c(c2)nc(NC(=O)c2ccsc2)n3C[C@H](O)c2ccccc2)CC1` [GW635815], the “%Inh” value is reported as 23%. `Cn1ccc2ncnc(Oc3ccc(NC(=O)Nc4cccc(C(F)(F)F)c4)c(F)c3)c21` was tested, and the “%Inh” value was 18%. For `Cc1ccc2c(-c3ccnc(Nc4ccc(C(F)(F)F)cc4)n3)cnn2n1` [GW819776], the “%Inh” value was 8%. In the case of `C[C@@H]1CNc2c(sc3ccc4nc(-c5ccncc5)ccc4c23)C(=O)N1`, the “%Inh” value is reported as 35%. `Cn1ccc2ncnc(Oc3ccc(NC(=O)Nc4cccc(C(F)(F)F)c4)c(Cl)c3)c21` was tested, and the “%Inh” value was 0%. In the case of `COc1cccc(OC)c1C(=O)Nc1cccc(-c2nn3ccccc3c2-c2ccnc(Nc3cccc(F)c3)n2)c1` [GSK361065], the “%Inh” value is reported as 11%. `CN1CCN(CCCNc2nccc(-c3c(-c4ccc(F)cc4)nn4cc(C(N)=O)ccc34)n2)CC1` [GW622475] was tested, and the “%Inh” value was 6%. `CCCC(=O)Nc1n[nH]c2ncccc12` [SB-601436] was tested, and the “%Inh” value was 5%. In the case of `Cn1ccc2ncnc(Oc3ccc(NC(=O)Nc4cc(C(C)(C)C)on4)c(Cl)c3)c21`, the “%Inh” value is reported as 0%. For `Cl.c1ccc(Oc2ccc(Nc3ccnc4cc(-c5ccc(CN6CCNCC6)o5)ccc34)cc2)nc1` [GW567142], the “%Inh” value was 0%. `CC(=O)Nc1ccc(-c2cc3ncnc(SCC(=O)O)c3s2)cc1` was tested, and the “%Inh” value was 1%. For `Cc1ccc(Nc2ccnc(Nc3ccc4c(c3)CS(=O)(=O)C4)n2)cc1O.Cl` [GW579362], the “%Inh” value was 0%. `COc1cccc(C2=C(Nc3cccc(Cl)c3)C(=O)NC2=O)c1` [SB-341556] was tested, and the “%Inh” value was 0%. In the case of `OCCn1cc(-c2cnc3nnn(Cc4ccc5ncccc5c4)c3n2)cn1`, the “%Inh” value is reported as 0%. For `Cn1ccc2ncnc(Oc3ccc(NC(=O)Nc4cncc(C(F)(F)F)c4)c(Cl)c3)c21`, the “%Inh” value was 0%. With `CN(c1cccc(CNc2nc(Nc3ccc4c(c3)CC(=O)N4)ncc2C(F)(F)F)c1)S(C)(=O)=O` the “%Inh” value was 0%. For `Cl.Cl.NC[C@H](CC1CCCCC1)NC(=O)c1ccc(-c2ccnc3[nH]ccc23)s1` [GSK1581428], the “%Inh” value was 99.9%. In the case of `N#Cc1cccc(C(=O)NC2CCN(c3ccnc(Nc4ccc(F)cc4)n3)C2)c1` (stereo not shown) [GSK1379708], the “%Inh” value is reported as 1%. In the case of `c1ccc(Oc2ccc(Nc3ccnc4ccc(-c5ccccn5)cc34)cc2)cc1` [GW407034], the “%Inh” value is reported as 0%.

Each molecule was assayed on PRKG2. Details: concentration: 1 μM,replicates: in singlicate; n = 1.
For `O=C(Nc1ccccc1)c1cccc(Oc2ccc3nccn3n2)c1`, the “%Inh” value was 0%. `Cc1ccc(CC(=O)N2CCc3cc(-c4cn(C)c5ncnc(N)c45)ccc32)cc1` [GSK2634758] was tested, and the “%Inh” value was 12%. In the case of `COC(=O)c1cccc(NC(=O)NC2CCN(c3ccnc(NCc4ccc(F)cc4)n3)CC2)c1` [GSK1379860], the “%Inh” value is reported as 0%. In the case of `Cc1n[nH]c2cc(Nc3ccnc(Nc4cccc(CN5CCOCC5)c4)n3)ccc12` [GW682569], the “%Inh” value is reported as 3%. For `CCN1CCN(CCCC(=O)Nc2n[nH]c3nc(-c4ccc(O)cc4)c(Br)cc23)CC1` [SB-731579], the “%Inh” value was 6%. In the case of `COc1ccc(Nc2nccc(N3CCC(NC(=O)c4cccc(C#N)c4)C3)n2)cc1` (stereo not shown) [GSK1379730], the “%Inh” value is reported as 15%. With `C[C@@H](Oc1cc(-n2cnc3cc(-c4ccncc4)ccc32)sc1C(N)=O)c1ccccc1Cl` [GSK479719] the “%Inh” value was 2%. `Cc1nnc(-c2ccc3occ(-c4ccc(S(C)=O)cc4)c3n2)o1` (stereo not shown) was tested, and the “%Inh” value was 0%. For `Cn1cc(-c2cccc3c(N)c(C(N)=O)nnc23)cn1`, the “%Inh” value was 11%. With `Cl.Nc1n[nH]c2cc(-c3ccccn3)ccc12` [GSK2189892] the “%Inh” value was 0%. In the case of `COc1cccc(CNC(=O)NC2CCN(c3ccnc(Nc4cc(OC)c(OC)c(OC)c4)n3)C2)c1` (stereo not shown) [GSK1379765], the “%Inh” value is reported as 0%. In the case of `Cc1ccc(C(=O)Nc2ccc(Oc3ccc4nc(NC(=O)C5CC5)cn4c3)c(F)c2)c(=O)n1-c1ccccc1`, the “%Inh” value is reported as 0%. With `Cc1cccc2c(-c3ccncc3)c(-c3ccc(F)cc3)nn12.Cl` [GW461487] the “%Inh” value was 8%. For `C[C@@H](Oc1cc(-n2cnc3ccc(-c4ccncc4)cc32)sc1C(N)=O)c1ccccc1Cl` [GSK483724], the “%Inh” value was 0%. For `CNC(=O)c1ccccc1Nc1nc(Nc2cccc(CS(C)(=O)=O)c2)ncc1C.O=CO` [GSK1520489], the “%Inh” value was 8%. With `COc1cc2c(Nc3ccc(NC(=O)c4ccccc4)cc3)ncnc2cc1OCCCN1CCOCC1` [GSK301329] the “%Inh” value was 21%. In the case of `O=C(Nc1ccc(Oc2ccc3nc(NC(=O)C4CC4)cn3n2)c(F)c1)c1cccn(-c2ccccc2)c1=O`, the “%Inh” value is reported as 1%. With `COc1cc(Nc2nccc(N3CCC(NC(=O)c4cccc(C#N)c4)C3)n2)cc(OC)c1OC` (stereo not shown) [GSK1379751] the “%Inh” value was 0%. `CC(C)S(=O)(=O)N1CCN(Cc2ccc3c(c2)nc(NC(=O)c2ccsc2)n3C[C@H](O)c2ccccc2)CC1` [GW635815] was tested, and the “%Inh” value was 18%. In the case of `Cn1ccc2ncnc(Oc3ccc(NC(=O)Nc4cccc(C(F)(F)F)c4)c(F)c3)c21`, the “%Inh” value is reported as 17%. For `Cc1ccc2c(-c3ccnc(Nc4ccc(C(F)(F)F)cc4)n3)cnn2n1` [GW819776], the “%Inh” value was 0%. For `C[C@@H]1CNc2c(sc3ccc4nc(-c5ccncc5)ccc4c23)C(=O)N1`, the “%Inh” value was 57%. `Cn1ccc2ncnc(Oc3ccc(NC(=O)Nc4cccc(C(F)(F)F)c4)c(Cl)c3)c21` was tested, and the “%Inh” value was 7%. With `COc1cccc(OC)c1C(=O)Nc1cccc(-c2nn3ccccc3c2-c2ccnc(Nc3cccc(F)c3)n2)c1` [GSK361065] the “%Inh” value was 0%. With `CN1CCN(CCCNc2nccc(-c3c(-c4ccc(F)cc4)nn4cc(C(N)=O)ccc34)n2)CC1` [GW622475] the “%Inh” value was 0%. For `CCCC(=O)Nc1n[nH]c2ncccc12` [SB-601436], the “%Inh” value was 0%. With `Cn1ccc2ncnc(Oc3ccc(NC(=O)Nc4cc(C(C)(C)C)on4)c(Cl)c3)c21` the “%Inh” value was 33%. With `Cl.c1ccc(Oc2ccc(Nc3ccnc4cc(-c5ccc(CN6CCNCC6)o5)ccc34)cc2)nc1` [GW567142] the “%Inh” value was 0%. For `CC(=O)Nc1ccc(-c2cc3ncnc(SCC(=O)O)c3s2)cc1`, the “%Inh” value was 10%. For `Cc1ccc(Nc2ccnc(Nc3ccc4c(c3)CS(=O)(=O)C4)n2)cc1O.Cl` [GW579362], the “%Inh” value was 0%. For `COc1cccc(C2=C(Nc3cccc(Cl)c3)C(=O)NC2=O)c1` [SB-341556], the “%Inh” value was 11%. In the case of `OCCn1cc(-c2cnc3nnn(Cc4ccc5ncccc5c4)c3n2)cn1`, the “%Inh” value is reported as 0%. `Cn1ccc2ncnc(Oc3ccc(NC(=O)Nc4cncc(C(F)(F)F)c4)c(Cl)c3)c21` was tested, and the “%Inh” value was 0%. For `CN(c1cccc(CNc2nc(Nc3ccc4c(c3)CC(=O)N4)ncc2C(F)(F)F)c1)S(C)(=O)=O`, the “%Inh” value was 0%. With `Cl.Cl.NC[C@H](CC1CCCCC1)NC(=O)c1ccc(-c2ccnc3[nH]ccc23)s1` [GSK1581428] the “%Inh” value was 99.2%. In the case of `N#Cc1cccc(C(=O)NC2CCN(c3ccnc(Nc4ccc(F)cc4)n3)C2)c1` (stereo not shown) [GSK1379708], the “%Inh” value is reported as 0%. With `c1ccc(Oc2ccc(Nc3ccnc4ccc(-c5ccccn5)cc34)cc2)cc1` [GW407034] the “%Inh” value was 0%.
